Most compounds without a hit are left out; they make up all but 19% or so of the library.
MCF10A rereplic = A quantitative high throughput screen for small molecules that induce DNA re-replication in MCF 10a normal breast cells; MCF 10A DNA re-replication, Hoechst nuclear intensity, 48 h; Potency, µM (highest dose often 46.1 µM), most hits filed as activators; 350,000 compounds, 2.9% hits; AID 624296, 2012; also: nearly all actives have a fitted effect of over 50% in size
DT40 TDP1 CPT = qHTS for Inhibitors of human tyrosyl-DNA phosphodiesterase 1 (TDP1): qHTS in cells in presence of CPT. chicken DT40 Tdp1-/-;hTDP1 cells + 20 nM CPT, ATP luminescence, 48 h. Potency, µM (series often up to 46.2 µM), most hits filed as inhibitors. 420,000 compounds, 12% hits; also: nearly all actives have a fitted effect of over 55% in size
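Cell growth measured by CellTiter-Glo luminescence after a minimum 48 h, 37 C compound exposure with 20 nM CPT in Tdp1-knockout DT40 cells stably expressing hTDP1, seeded 400/well; qHTS titration format.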
TDP1 cell noCPT = qHTS for Inhibitors of human tyrosyl-DNA phosphodiesterase 1 (TDP1): qHTS in cells in absence of CPT; DT40 Tdp1-/- hTDP1 cells, no CPT, ATP luminescence, 48 h; Potency, µM (titrated, usually from 46.2 µM), hits mostly inhibitors; 420,000 compounds, 15% hits; also: nearly all actives have a fitted effect of over 55% in size
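Growth kinetics read by CellTiter-Glo luminescence after ≥48 hr at 37 °C. Cells: DT40 Tdp1-/- stably carrying human TDP1, 400 per well, compound exposure in the absence of CPT (DMSO vehicle).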
SW480 rerep = A quantitative high throughput screen for small molecules that induce DNA re-replication in SW480 colon adenocarcinoma cells | 340,000 compounds, 1.8% hits | Potency, µM (highest dose often 46.1 µM), actives largely listed as activators | SW480 DNA re-replication, Hoechst DNA content imaging, 48 h; also: nearly all actives have a fitted effect of over 55% in size
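SW480 cells exposed to compounds for 48 hr at 37 C, 5% CO2, then Hoechst-stained 40 min. Nuclear DNA content imaged by fluorescence scanning (405 nm excitation, 500-530 nm emission); re-replication scored as increased high-intensity nuclei.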
Chronic BCR inh = qHTS Assay to Find Inhibitors of Chronic Active B-Cell Receptor Signaling; ABC-DLBCL IkBa-CBG/CBR reporter, luminescence ratio, 4 h; Potency, µM (highest dose often 46.1 µM), hits mostly inhibitors; 340,000 compounds, 0.05% hits; active = well fitted inhibition curve with a large enough effect in the signal ratio, with a control signal flat, not every such curve was filed as active; inconclusive = small, poorly fitted or top-dose-only effect, or effect the other way, or a change in a side signal; the % refers to the signal ratio
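Doxycycline induced both beetle luciferases in TMD8 lymphoma cells; IKK-driven degradation limits the IkappaBalpha-fused green signal, while red luminescence normalises for cell number and nonspecific effects. Compounds tested up to 46 uM, 4 hrs.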
IL-1B inflam inh = qHTS for Inhibitors of Inflammasome Signaling: IL-1-beta AlphaLISA Primary Screen. THP-1 LPS/ATP IL-1B secretion, AlphaLISA, 16 h; stronger effect = lower value. activity change, % at 57.5 µM. 360,000 compounds, 4.7% hits; in the data active = activity change below about -50%; inconclusive = mostly about -30% to -49%
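Secreted IL-1B measured by AlphaLISA bead assay after 16 h compound exposure of THP-1 cells; compounds (final up to 57.5 uM) added 1 h before LPS (250 ng/mL) and ATP (1.25 mM) stimulation; lower signal means less secretion.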
A number is an active result; n = inactive; u = inconclusive; x = not tested or not shown; [ ] = another dose, or the depositor's remark. Unless noted, calls follow the shape of the dose curve; as a rule, active = well fitted curve in the direction sought with a large enough effect; inconclusive = small, poorly fitted or top-dose-only effect, or another doubt; inactive = no such curve, though single readings can be large; an effect the other way counts as inactive or inconclusive.

SMILES	MCF10A rereplic	DT40 TDP1 CPT	TDP1 cell noCPT	SW480 rerep	Chronic BCR inh	IL-1B inflam inh
COc1cc(/C=C2\SC(=S)N(NC(=O)c3cccc(O)c3)C2=O)ccc1O	n	16µM	23µM	n	n	n
COc1cccc(N2CCN(C(=O)c3cnc4c(-c5ccccc5)c(C)nn4c3C)CC2)c1	x	14.6µM	u	x	x	x
CCN(CC(=O)Nc1ccccc1C(F)(F)F)C(=O)CCOc1ccccc1C	n	n	n	n	n	n
CCOC(=O)/C(C#N)=N/Nc1c(C)n(C)n(-c2ccccc2)c1=O	n	16.4µM	16.4µM	n	n	n
CCCCn1nc(NC(=O)CC)c2cc3cc(OC)ccc3nc21	25.9µM	u	u	20.6µM	n	n
O=C(NCc1cccnc1)/C(=C/c1ccc(-c2ccc(Cl)cc2)o1)S(=O)(=O)c1ccccc1	9.2µM	5.2µM	7.3µM	9.2µM	u	-106
Cn1c(-c2nonc2N)nc2ccccc21	n	n	n	n	n	n
C=CCOC(=O)C1=C[C@H](c2coc3ccccc3c2=O)C[C@H](OCCCCO)O1	u	n	n	n	x	n
Cn1ccs/c1=N\C(=O)Nc1cccc(C(F)(F)F)c1	n	n	n	n	u	u
NC1=NC[C@H](Cc2ccc(O)cc2)N1CCc1cccc2ccccc12	n	18.4µM	14.6µM	n	n	u
COc1ccc(OC)c(S(=O)(=O)NC(=O)C2(C)CCN2C(=O)CC2CCCC2)c1 (stereo not drawn)	x	n	n	x	x	n
Cc1ccc(S(=O)(=O)c2ccc(Oc3cccc(C)c3)cc2)cc1	n	u	21µM	n	n	n
CCCCN(Cc1ccco1)C(=O)C1CCCN(c2ncnc3c2nc2n3CCCCC2)C1 (stereo not drawn)	n	16.4µM	14.6µM	n	u	n
COc1ccc(/C=N/NC(=O)COc2ccccc2-c2ccccc2)cc1	0.82µM	0.581µM	0.651µM	0.92µM	u	n
COc1ccc(-c2cc(C(=O)NCc3ccc(C)cc3)c3cc(C(C)C)ccc3n2)cc1	x	n	u	x	n	x
CCOc1cc(/C=N\NC(=O)CC(=O)NCCc2ccccc2)ccc1O	n	n	n	n	n	n
CCN1CCN(c2cc(C)c3cc(NC(=S)NCc4cccs4)ccc3n2)CC1	7.3µM	u	21µM	u	n	n
COc1ccc(-c2noc(CCC(=O)NC3CCN(Cc4ccccc4)CC3)n2)cc1	u	u	12µM	n	u	n
COc1ccc(Nc2ncnc3c2nc2n3CCCCC2)cc1	x	n	u	x	x	x
Cc1cc(N2CCN(C)CC2)nc2ccc(NC(=O)CCC(=O)NCCc3ccc(Cl)cc3)cc12	n	n	u	n	n	n
O=C(c1cc(F)c(F)c(F)c1F)N1CCN(Cc2ccc3c(c2)OCO3)CC1	n	u	n	n	n	n
CCN1C(=O)C(O)(CC(=O)/C=C/C=C/c2ccccc2)c2ccccc21 (stereo not drawn)	u	23.1µM	u	n	u	u
COc1ccc(C)cc1NC(=O)C1CCN(S(=O)(=O)c2c(C)noc2/C=C/c2ccco2)CC1	x	n	n	x	x	x
COc1ccc(C2c3[nH]c4ccccc4c3C[C@H]3C(=O)N(C4CCN(Cc5ccccc5)CC4)CC(=O)N23)cc1OC (stereo partly drawn)	u	21µM	u	18µM	n	n
COc1cc2c(cc1NC(=O)C1CCCO1)oc1ccccc12 (stereo not drawn)	u	u	u	n	u	n
SMILES	MCF10A rereplic	DT40 TDP1 CPT	TDP1 cell noCPT	SW480 rerep	Chronic BCR inh	IL-1B inflam inh
C[C@@H]1COC(=O)[C@@H](NC(=O)OCC2c3ccccc3-c3ccccc32)C/C=C\C[C@@H](CC(=O)N(CCO)Cc2ccccc2)C(=O)N1	n	1.5µM	2.6µM	n	n	n
CC1CCCN(C(=O)c2ccc3c(=O)n4nc(Nc5ccccc5)sc4nc3c2)C1 (stereo not drawn)	x	n	u	x	x	n
CCOC(=O)C1(CCc2ccccc2)CCN(C(=O)c2cnc(C)cn2)CC1	n	u	u	n	n	n
C=CC(C)N1C(=O)S/C(=C\c2ccc(N3CCOCC3)cc2C)C1=O (stereo not drawn)	u	21µM	13µM	u	n	-77
CCc1cc(=O)oc2c3c(cc(OCC(=O)NCc4ccco4)c12)OC(C)(C)CC3	n	u	u	n	u	n
Cc1cc(/C=C2/SC(=S)N(c3ccc([N+](=O)[O-])cc3)C2=O)c(C)n1-c1cccnc1	n	1.6µM	1µM	n	n	n
COc1ccc(NC(=O)c2ccco2)cc1NC(=O)c1cccc(OC(C)C)c1	n	u	11.6µM	n	u	n
CC(C)(C)c1csc(NC(=O)Cn2c(=O)oc3ccccc32)n1	n	16µM	u	n	n	n
CN(C(=O)c1cccc(NC(=O)Cc2ccc(NC(=O)C3CCCN(C(=O)C4CC4)C3)cc2)c1)C1CCCCC1 (stereo not drawn)	n	n	n	2.6µM	x	n
COc1ccc(NC(=O)CSc2c(C(C)C)cnc3c2c(=O)n(C)c(=O)n3C)c(OC)c1	x	23µM	23µM	x	x	x
Cc1ccc(NC(=O)CN(C)CC(=O)Nc2ccc(F)c(Cl)c2)cc1	21µM	n	n	n	n	n
Cc1cc(C)c(NC(=O)CCN2C(=O)c3ccccc3S2(=O)=O)c(C)c1	n	n	n	n	n	n
O=C(CNC(=O)C1CCCCC1)OCc1ccccc1	x	n	n	x	x	x
Cc1ccc(NC(=O)C(=O)c2ccc(C)cc2)cc1	n	n	u	n	u	n
COC(=O)c1c(NC(=O)c2c(-c3ccccc3Cl)noc2C)sc2c1CCC2	n	18µM	18µM	n	n	n
Cc1ccc(C2(C)NC(=O)N(CC(=O)Nc3ccccc3C(=O)NC3CCCC3)C2=O)cc1 (stereo not drawn)	n	n	n	n	n	n
COc1ccccc1NC(=O)c1sc2nc3c(cc2c1N)CCCCCC3	x	u	13µM	x	x	x
CCN(CC(=O)NCc1ccc(F)cc1)CC(=O)Nc1ccc(S(=O)(=O)N2CCCC2)cc1	n	n	n	u	n	n
Cc1ccc(N(C(=O)c2snc(C(N)=O)c2N)C(C(=O)NCc2ccccc2)c2ccncc2)c(C)c1 (stereo not drawn)	u	u	u	u	n	-51
CCCNC(=O)CN1C(=O)COc2ccc(S(=O)(=O)N3CC(C)CC(C)C3)cc21 (stereo not drawn)	n	n	n	n	n	n
C[C@H](CO)N1C[C@H](C)[C@@H](CN(C)C(=O)Nc2ccc3c(c2)OCO3)Oc2ccc(NC(=O)Cn3cnnn3)cc2C1=O	n	n	n	n[9.22 µM]	n	n
C=CC[n+]1c(-c2ccc(C)cc2)csc1Nc1ccc(NC(C)=O)cc1	u	u	u	n	n	n
COc1cc(C#Cc2c(-c3cncn3C)n(C)c3ccc(-c4ccc5[nH]ccc5c4)cc23)cc(OC)c1	n	u	u	u	u	n
Oc1ccc(NCc2ccccc2OCc2ccccc2)cc1	23µM	18µM	23µM	15µM	u	-74
Nc1ccc2c(c1)C(O)c1cccc(C(=O)O)c1-2 (stereo not drawn)	n	n	n	n	x	n
O=C(NCc1ccncc1)C1Cc2c(-c3ccc(Cl)cc3)ccnc2O1 (stereo not drawn)	x	u	u	x	x	n
